Laboratory results published in PubChem BioAssay (NCI).
Compounds without any hit were thinned out: in the full panel of roughly 83,000, 20% have a hit.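 48-hour exposure, single concentration, 96-well plates; percent growth endpoint where 0 means no net growth. Active: below 10.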 Values without a mark were called inactive. Calls of active or inactive are those of the source.

Assays:
Assay in all cases: NCI-60 one-dose screen, 48 h (100 = growth as untreated, 0 = no growth, -100 = all killed)
Conditions in all cases: 10 µM unless noted
[1] = system: DU-145 prostate
[2] = system: K-562 leukemia
[3] = system: MALME-3M melanoma
[4] = system: MDA-MB-231 breast
[5] = system: RXF 393 renal
[6] = system: SF-268 CNS
[7] = system: SF-295 CNS
[8] = system: SF-539 CNS
[9] = system: UACC-257 melanoma
[10] = system: M14 melanoma

For COc1cnc2c(c1)C(=O)c1c-2n(CCCN2CCNCC2)c(=O)c2cc(F)ccc12, the growth [1] was -0.602% (active), the growth [2] was -65.9% (active) and the growth [3] was -60.7% (active). The growth [4] was 9.36% (active), the growth [5] was -36% (active) and the growth [6] was 6.43% (active). The growth [7] was 0.838% (active), the growth [8] was -64.2% (active) and the growth [9] was 10.8%. The growth [10] was -56.7% (active).
CCNCCCn1c2c(c3ccc(F)cc3c1=O)C(=O)c1cc(OC)cnc1-2 was tested, and the growth [1] was -2.92% (active), the growth [2] was 1.44% (active) and the growth [3] was -68.7% (active). For the same molecule, the growth [4] was 3.91% (active), the growth [5] was -80.8% (active) and the growth [6] was 1.76% (active). The growth [7] was -21% (active), the growth [8] was -25.7% (active) and the growth [9] was -20.4% (active). For the same molecule, the growth [10] was -25.9% (active).
Work on COc1ccc(C2=NN(C(C)=O)C(c3cccc(Nc4ccnc5cc(Cl)ccc45)c3)C2)cc1 (stereo not given) yielded a growth [1] of 62.3%, a growth [2] of 18.3% and a growth [3] of 65.8%. For the same molecule, the growth [4] was 63%, the growth [5] was 51.1% and the growth [6] was 48.2%. The growth [7] was 52.5%, the growth [8] was 72.7% and the growth [9] was 49.2%. It also gave a growth [10] of 40.2%.
In the case of CC1=C([Se]CC(OC(=O)[C@@H](CSSC(C)(C)C)NC(=O)C(C)(C)C)C(=O)NCCCCCC(=O)OCc2ccccc2)C(=O)c2ccccc2C1=O (stereo not given in full), the growth [1] is reported as 13.3%, the growth [2] is reported as 7.91% (active) and the growth [3] is reported as -39.1% (active). For the same molecule, the growth [4] was -15.3% (active), the growth [5] was -33.5% (active) and the growth [6] was 7.11% (active). For the same molecule, the growth [7] was -27.8% (active), the growth [8] was -69.4% (active) and the growth [9] was -20.8% (active). For the same molecule, the growth [10] was -32.5% (active).
In the case of CC(C)CC1NC(=O)C(CCCN)NC(=O)C(C(C)C)NC(=O)C2CCCN2C(=O)C(Cc2ccccc2)NC(=O)C(CC(C)C)NC(=O)C(CCCN)NC(=O)C(C(C)C)NC(=O)C2CCCN2C(=O)C(Cc2ccccc2)NC1=O (stereo not given), the growth [1] is reported as -52.5% (active), the growth [2] is reported as -53.1% (active) and the growth [3] is reported as -76.3% (active). For the same molecule, the growth [4] was -54.4% (active), the growth [5] was -65.7% (active) and the growth [6] was -85.4% (active). For the same molecule, the growth [7] was -77.4% (active), the growth [8] was -82.5% (active) and the growth [9] was -72.9% (active). The growth [10] was -63.8% (active).
Molecule CC(C)Sc1nc(-c2ccc(Br)cc2)c(C#N)c(N2CCCCC2)n1 has a growth [1] of 109%, a growth [2] of 116% and a growth [3] of 94.1%. The growth [4] was 90.9%, the growth [5] was 110% and the growth [6] was 103%. The growth [7] was 96.7%, the growth [8] was 104% and the growth [9] was 109%. The growth [10] was 104%.
For O=C(NCCNC(=O)Oc1cccc2ccccc12)Oc1cccc2ccccc12, the growth [1] was 112%, the growth [2] was 102% and the growth [3] was 141%. It also gave a growth [4] of 68.8%, a growth [5] of 104% and a growth [6] of 83.9%. It also gave a growth [7] of 111%, a growth [8] of 101% and a growth [9] of 88.3%. It also gave a growth [10] of 107%.
O[N+]1=CC=CCC1=S.On1ccccc1=S.[Zn] was tested, and the growth [1] was -90.1% (active), the growth [2] was -17.7% (active) and the growth [3] was -54.9% (active). For the same molecule, the growth [4] was -81.4% (active), the growth [5] was -84.9% (active) and the growth [6] was -46.6% (active). The growth [7] was -81.5% (active), the growth [8] was -64.8% (active) and the growth [9] was -88.8% (active). The growth [10] was -74.2% (active).
With O=C(CSc1nnc(-c2cc(-c3ccccc3)nc3ccccc23)o1)c1ccc(Br)cc1 the growth [1] was 106%, the growth [2] was 91% and the growth [3] was 97.3%. For the same molecule, the growth [4] was 95.4%, the growth [5] was 108% and the growth [6] was 93.8%. It also gave a growth [7] of 107%, a growth [8] of 99.6% and a growth [9] of 111%. The growth [10] was 101%.
CCCCN=C(N)c1ccc(OCCSCCOc2ccc(C(N)=NCCCC)cc2)cc1 gave a growth [1] of 55.3%, a growth [2] of 40.9% and a growth [3] of 39.3%. The growth [4] was 58.7%, the growth [5] was 92.6% and the growth [6] was 35.6%. The growth [7] was -36.4% (active), the growth [8] was 55% and the growth [9] was 39.9%. It also gave a growth [10] of 81.6%.
In the case of COc1ccc(C2CC(c3ccc(Nc4ccnc5cc(Cl)ccc45)cc3)=NN2C(C)=O)cc1 (stereo not given), the growth [1] is reported as 88.1%, the growth [2] is reported as 32.3% and the growth [3] is reported as 58.2%. For the same molecule, the growth [4] was 80.9%, the growth [5] was 73.1% and the growth [6] was 72.2%. For the same molecule, the growth [7] was 42.6%, the growth [8] was 95.8% and the growth [9] was 88%. The growth [10] was 79.5%.
Cc1ccc2nc(-c3ccc(N(C)C)c(Br)c3)cn2c1 was tested, and the growth [1] was 93.7%, the growth [2] was 29% and the growth [3] was 116%. It also gave a growth [4] of 92.9%, a growth [5] of 62.8% and a growth [6] of 78.2%. For the same molecule, the growth [7] was 90.5%, the growth [8] was 65.9% and the growth [9] was 90.7%. For the same molecule, the growth [10] was 78.6%.
In the case of Nc1nc2c(c(=O)[nH]1)C1(C(=O)Nc3ccccc31)c1c(nc(N)[nH]c1=O)N2, the growth [1] is reported as 108%, the growth [2] is reported as 115% and the growth [3] is reported as 99.9%. It also gave a growth [4] of 98.7%, a growth [5] of 96.6% and a growth [6] of 104%. For the same molecule, the growth [7] was 101%, the growth [8] was 106% and the growth [9] was 110%. It also gave a growth [10] of 99.3%.
With CCOC(=O)/C=C1/SC(=Nc2ccc(C#N)cc2)N(Cc2ccco2)C1=O the growth [1] was 39.2%, the growth [2] was 8.76% (active) and the growth [3] was 47.6%. For the same molecule, the growth [4] was 57%, the growth [5] was -23.9% (active) and the growth [6] was 73.2%. The growth [7] was 88.8%, the growth [8] was 38.1% and the growth [9] was 54.9%. It also gave a growth [10] of 25.8%.
O=C(Nc1ccc2c(c1)C(=O)c1ccccc1-2)c1ccccc1 gave a growth [1] of 81.9%, a growth [2] of 81.2% and a growth [3] of 90.2%. For the same molecule, the growth [4] was 81.9%, the growth [5] was 99.2% and the growth [6] was 65.2%. The growth [7] was 103%, the growth [8] was 52.6% and the growth [9] was 111%. The growth [10] was 88%.
With COc1ccc2c(c1)[n+](=O)c(/C=C/C(=O)c1cc(OC)c(OC)c(OC)c1)c(C)n2[O-] the growth [1] was 17.5%, the growth [2] was 2.27% (active) and the growth [3] was 86%. It also gave a growth [4] of 84.1%, a growth [5] of 38.5% and a growth [6] of 69.4%. For the same molecule, the growth [7] was 46.4%, the growth [8] was 70.2% and the growth [9] was 63.6%. The growth [10] was 63.6%.
Work on COc1ccc2c(c1)sc1nc(-c3ccc(Br)cc3)cn12 yielded a growth [1] of 115%, a growth [2] of 90.9% and a growth [3] of 109%. For the same molecule, the growth [4] was 89.6%, the growth [5] was 109% and the growth [6] was 118%. For the same molecule, the growth [7] was 89.2%, the growth [8] was 105% and the growth [9] was 101%. The growth [10] was 103%.
In the case of CCOc1cc(/C=C/C(=O)C(C(=O)/C=C/c2ccc(OC(=O)CNc3nnc(C)s3)c(OCC)c2)C(=O)CNc2nnc(C)s2)ccc1OC(=O)CNc1nnc(C)s1, the growth [1] is reported as -68.7% (active), the growth [2] is reported as -41.8% (active) and the growth [3] is reported as -20.8% (active). For the same molecule, the growth [4] was -36.9% (active), the growth [5] was -78.5% (active) and the growth [6] was -16.4% (active). For the same molecule, the growth [7] was -24.7% (active), the growth [8] was -54.5% (active) and the growth [9] was 15.3%. For the same molecule, the growth [10] was -26.3% (active).
COc1ccc2c(c1)c(CC(=O)[Se]C)c(C)n2C(=O)c1ccc(Cl)cc1 was tested, and the growth [1] was -7.9% (active), the growth [2] was 29.8% and the growth [3] was -41.9% (active). For the same molecule, the growth [4] was 44.4%, the growth [5] was 4.4% (active) and the growth [6] was -26.5% (active). For the same molecule, the growth [7] was 12.7%, the growth [8] was -17.4% (active) and the growth [9] was 3.77% (active). The growth [10] was -13.9% (active).
Work on COc1cccc(/C=N/Nc2nc3ccccc3s2)c1OC yielded a growth [1] of 98.3%, a growth [2] of 50.9% and a growth [3] of 90.4%. It also gave a growth [4] of 86.3%, a growth [5] of 97.9% and a growth [6] of 72.7%. For the same molecule, the growth [7] was 85.4%, the growth [8] was 74.2% and the growth [9] was 96.4%. It also gave a growth [10] of 91.1%.
With c1ccc(-c2nc(Nc3nccnn3)c3ccccc3n2)cc1 the growth [1] was 99.5%, the growth [2] was 91.1% and the growth [3] was 99.1%. It also gave a growth [4] of 91.8%, a growth [5] of 96.7% and a growth [6] of 98%. It also gave a growth [7] of 98%, a growth [8] of 99.1% and a growth [9] of 109%. For the same molecule, the growth [10] was 99.3%.
Clc1ccc2[nH]cc(-c3cncn3CCc3ccccc3)c2c1 was tested, and the growth [1] was 80.9%, the growth [2] was 26.9% and the growth [3] was 43.8%. It also gave a growth [4] of 65.9%, a growth [5] of 52.3% and a growth [6] of 46.3%. The growth [7] was 43.5%, the growth [8] was 69.7% and the growth [9] was 50.2%. The growth [10] was 68.6%.
COP(=O)(OC)C(c1ccccc1)(c1ccccc1)c1ccccc1 was tested, and the growth [1] was 112%, the growth [2] was 80.7% and the growth [3] was 103%. For the same molecule, the growth [4] was 90.2%, the growth [5] was 36.9% and the growth [6] was 120%. For the same molecule, the growth [7] was 60%, the growth [8] was 95.9% and the growth [9] was 82.1%. For the same molecule, the growth [10] was 98.7%.
COc1cc(NC(=O)NCc2ccco2)ccc1-c1ccc(NC(=O)NCc2ccco2)cc1OC showed a growth [1] of 56.6%, a growth [2] of 36% and a growth [3] of 78%. For the same molecule, the growth [4] was 43.2%, the growth [5] was -10.7% (active) and the growth [6] was 56.8%. The growth [7] was 46.3%, the growth [8] was -1.88% (active) and the growth [9] was 51%. It also gave a growth [10] of 64.3%.
For Cc1cc(C)cc(S(=O)(=O)n2ccc(-c3ccc4c(c3)CCC(C)(C)O4)n2)c1, the growth [1] was 89.8%, the growth [2] was 85.7% and the growth [3] was 82.9%. It also gave a growth [4] of 93.5%, a growth [5] of 77.3% and a growth [6] of 88.3%. The growth [7] was 85%, the growth [8] was 99.9% and the growth [9] was 89.6%. For the same molecule, the growth [10] was 82.7%.
In the case of CCOC(=O)c1sc(NC(=O)COc2cccc(/C=C3\Cc4ccc(Cl)cc4C3=O)c2)nc1C, the growth [1] is reported as 117%, the growth [2] is reported as 89.9% and the growth [3] is reported as 138%. It also gave a growth [4] of 81.1%, a growth [5] of 131% and a growth [6] of 116%. The growth [7] was 125%, the growth [8] was 107% and the growth [9] was 110%. For the same molecule, the growth [10] was 110%.
With O=C1CSC(c2ccccc2O)N1c1nnc(Cn2ccnc2)o1 (stereo not given) the growth [1] was 80.9%, the growth [2] was 43.5% and the growth [3] was 101%. The growth [4] was 61.6%, the growth [5] was 74.7% and the growth [6] was 55.7%. It also gave a growth [7] of 20.7%, a growth [8] of 55.6% and a growth [9] of 78.7%. For the same molecule, the growth [10] was 59.8%.
